# According to the supplement of paper PMC11417369:
# ± gives the standard deviation of the averaged measurements. In all, about 25,000 sequences were measured (“ln(normalized median fluorescence intensity)”: median about 10, highest 2% from about 12 on). Shown is part of a subset that was picked to be rich in the highest values.
# Test system: PfAP2-G AP2 domain (GST-tagged)
# Experiment: gcPBM binding intensity (ln(normalized median fluorescence intensity)); higher = stronger DNA binding
# Outline: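 The highest Masliner-normalised natural-log median intensity across replicate spots of either probe orientation is reported as binding intensity. GST-tagged P. falciparum DNA-binding domains expressed in E. coli were applied for 1 h to an Agilent 4 × 180k array of primer-extended double-stranded 36-bp intergenic genomic probes plus negative controls, and bound protein was detected with Alexa488 anti-GST antibody and scanned at 488 nm.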
row,Sequence,gcPBM binding intensity (ln)
1,TTAACTTATTTGTAAAGTACATTAATAAAAAGAAAA [XGTACX_site1588],11.1 ± 0.42
2,TGTTTATTTTTAAAAAGTACATATTTAAAAAACTTC [XGTACX_site271],11.4 ± 1
3,TTTGTCATTTTATTATGTACTCAGCATATAGGGGGG [XGTACX_site505],11.7 ± 0.66
4,AAAGAAGGGGGGGGAAAAAAAAATAAAAGAGGAAAA [XGTACX_negctrl_site92],11 ± 0.77
5,TGAAAAATAAATAAATGTACATATATATATATATAC [XGTACX_site7310],10.9 ± 0.49
6,TAAGGTTCATTAAAGTGTACACATAAATACCGTAAC [XGTACX_site8212],11.6 ± 0.95
7,ACATTTTTGGTTTTAGTGCAATATGAATTATTTTAT,10.12 ± 0.078
8,CAAATGGTAAATGAAAGTACAAATTGTTTTGATTAA [XGTACX_site1536],10.8 ± 0.4
9,AAAAAAGAAACAAACACACATACATACAAACAAACA [CACACA_site142],10.3 ± 0.28
10,ATTAAAAACGGGTGTACACATATATAAATATATATA [CACACA_site4539],11.7 ± 0.89
11,TTAGTATATTTTTCCTGTACGTACTCAGATACAAAT [XGTACX_site7397],11.7 ± 0.91
12,ACCCATTGCTCACGTGCACACATAGAAAAATAATTC [CACACA_site4389],10.8 ± 0.58
13,CCTCCCATTTTTACACGTACACATTTAAAATAGACT [XGTACX_site5640],11.7 ± 1.1
14,AAGTTATTTATATATACACACAAATATAAATAATAT [CACACA_site1228],9.97 ± 0.014
15,TTAAAAAAAAAAAAAAGTACACACTTATAAAATATT [XGTACX_site1630],11.6 ± 0.91
16,ATAATATATTTTTGTAGTACACTTCTGGTAATATCG [XGTACX_site2402],11.7 ± 1
17,GGGGGGGGAGGGTGAATACACACGTAATAATCATAA [CACACA_site1716],11.6 ± 0.94
18,ATGCTTTTTTATAAAAGTACATAAAGTTTTTACACT [XGTACX_site7307],11.3 ± 0.81
19,TTTCCTTATTAAAACACACAAATACATTATTTAATC [CACACA_site7080],9.875 ± 0.035
20,TTTTTTTTTTTCTTTTGTACGTATAAAATTATATAA [XGTACX_site2453],11.5 ± 0.66
21,GATAATGAATGATGCACACTAAAAATATTCTACAAC [CACACA_site3622],10.185 ± 0.007
22,GTAATATTATATAGTTGTACTTTTTTTTTATTATAT [XGTACX_site483],11.5 ± 1
23,ATAAAATAAAAGTGTACACAAGAAAATATGTTATGT [CACACA_site6033],11.6 ± 0.79

row,Sequence,gcPBM binding intensity (ln)
1,TTTTTTTTTATAAGGTGTACGTAAAATGTGTAGGTC [XGTACX_site3585],11.6 ± 0.82
2,ATATGCCTAATAAAATGTACGTTTGTTTTATTTATT [XGTACX_site3833],11 ± 0.49
3,AAGTATAAAAAAAGGCGTACAAAAAAAAAAAAAAAA [XGTACX_site7309],11.7 ± 0.9
4,TCTTGTTTATCAACAGCACACACAACAACAACAACA [CACACA_site8046],10.1 ± 0.23
5,TACACCAGTTGTGGGAGTACACAAAAAAAGGGAAAA [XGTACX_site6047],11.7 ± 1
6,TTTTCAATATATATTTGTACTTTATTTTATGATATT [GTGCAC_negctrl_site732],11.2 ± 0.75
7,AAAAAGAAAAAAGAAAGTACAAATATACACATTTTT [XGTACX_site3343],10.9 ± 0.54
8,TTACTTATAAATAAATATACAAAAATGTTATATATA [XGTACX_negctrl_site223],9.625 ± 0.078
9,ATTTTTATTAAAATATGTACGTATTTTACTCATACA [XGTACX_site5330],11.6 ± 0.8
10,CATACATTTAAAAAGTGTACGTATATGAAAAAAGGA [XGTACX_site6512],11.7 ± 1.1
11,ACTTGACACGGACACACACACATATATAAAAAAAAA [CACACA_site4576],11.2 ± 0.91
12,TAAATTTAAAATGACACACACTAAAATTATTTAAGT [CACACA_site4816],10.05 ± 0.021
13,TATAAAAAAAAATGTGGTACATATTTCCATTTTCCA [XGTACX_site4571],11.3 ± 0.76
14,ACATATATATAAAGGTGTACACATATATATATATAT [XGTACX_site4779],11.7 ± 0.76
15,TCTTTTGTTTAACCTACATGCAGAATATAAGTCTTC [TGCATGCA_site99],10 ± 0.2
16,GAAAGAATAAAATTTACACACATATATATATACATA [CACACA_site2250],9.745 ± 0.035
17,ATATTGTAAGTAAACACACACACATATATATGTATA [CACACA_site8124],9.955 ± 0.035
18,TATGTGTAATATTTTTGTACAGAAAAAAAAAAAAAA [XGTACX_site7075],10.8 ± 0.77
19,AATTTACAAAAAAGAAAAAAAAAAAAAAAGATACTT [CACACA_negctrl_site1434],9.65 ± 0.071
20,AAAAGTGTATGTAGGTGTACTTTTTATTTCTTCTTT [XGTACX_site8819],11.6 ± 0.98
21,TACCTAAATAAATGGACACACACATATATATATATA [CACACA_site8407],10.8 ± 0.53
22,TAATTTATGACACGCGCACACATATATATATAGTAA [CACACA_site4249],10.6 ± 0.42
23,GAATTATAAGAATAAACACACAAGCTTAAAAAAAAA [CACACA_site1204],9.74 ± 0.18

row,Sequence,gcPBM binding intensity (ln)
1,TAAGGTTAAATAATATGTACATATTATTATATATAT [XGTACX_site6953],11.3 ± 0.72
2,AATGTACACCCACCCACACACAAACAAATATATATA [CACACA_site5521],11.4 ± 0.92
3,GCATGGAACCATATATGTACATATATAAATAAATAA [XGTACX_site4996],11.2 ± 0.63
4,AATTTTTGTATTTTTAGTACTTAATTTCAAAATAAC [XGTACX_site4234],11.2 ± 0.6
5,TTTTTATTTGGTTGTGTACACATATATATATATATA [CACACA_site5844],11.6 ± 0.94
6,TCCTCGCGTAATACTTTTCAAATAAAAAAAATAAAA [TGCATGCA_negctrl_site403],10.5 ± 0.48
7,TTATGTTCTTTAAAACCACACACCCCCCAACCCCCC [CACACA_site8742],11.6 ± 0.87
8,TAAAATGAAGGAATATGTACATAAATAAACATATAT [XGTACX_site6266],11.2 ± 0.63
9,AACACAAGAACAGAACGTACACACACATATATATAT [XGTACX_site7347],11.3 ± 0.61
10,CAAAAGTAAGCACGCACACACAACATGAAATAAACT [CACACA_site6223],10.29 ± 0.078
11,GTTTTTTATAATTGTAGTACAAGAAGATATTTTTAT [XGTACX_site5443],11.5 ± 0.86
12,TATGTATGCCTGTTTTGTACTTAAGAAAATGTTGCT [XGTACX_site8443],11 ± 0.57
13,CATATATACGCATACACACACACACCCACACCCACA [CACACA_site1725],10.6 ± 0.52
14,ATATATATTTATATATGTACATATTTTTGTGTATTT [XGTACX_site1183],11.3 ± 0.79
15,TATATCTGTTTATATTGTACACATATATATATATAT [XGTACX_site714],11.4 ± 0.93
16,TGGAAATTCTCAGGAGTGCATATTTGCAGTTTACGT [GTGCAC_site9768],10.3 ± 0.25
17,AAAAAAAATTAGGAAACATGCATGTCCCGATAAATA [TGCATGCA_site149],10.28 ± 0.049
18,TACAGACATACATACACACATACATACAGACATACA [CACACA_site1941],10.1 ± 0.3
19,ACCTATTTATAATAGTGTACGTACAAATTTGTTTAC [XGTACX_site8176],11.7 ± 0.89
20,CTTCCTATATTTTACTGTACTTTTTTTTTTTTTTTT [XGTACX_site4016],11.7 ± 0.98
21,GTATAATTTAAAAAGTGTACATAAAGTTTTTATTAA [XGTACX_site1090],11.6 ± 0.81
22,AGGTCTATATAATAAGTGCATTTTTTTTTTTTTTTT [GTGCAC_site9664],10.2 ± 0.26
23,AAAAAAAAAAAAAAAACACACAATAAAGTAAAATTT [CACACA_site135],10.15 ± 0.049

row,Sequence,gcPBM binding intensity (ln)
1,TTATTTTCATATAGGTGTACATAAAAATATTCTTAT [XGTACX_site8861],11.6 ± 0.82
2,TTTTTGTTTTTTTTGTGTACTTATCAAATATATATA [XGTACX_site7273],11.6 ± 0.83
3,AATATATATAATAATTGTACAATACGTATGTTATAT [XGTACX_site8745],11 ± 0.54
4,AATAAAAAAAATTTCTGTACATATATTTATTATATA [XGTACX_site1883],11.1 ± 0.74
5,GAATATATATTCATATGTACACAATTTATGTATTAT [XGTACX_site4719],11.4 ± 0.79
6,AAAAAAAAAAAAAAAAGTACATATATATATTTATAT [XGTACX_site5893],11.7 ± 1
7,TTAACAAAATTTCCGTGTACGTAAATAAGAACATAG [XGTACX_site7200],11.8 ± 0.95
8,TTTTTTTTTTTAAAATGTACACGTAATTACATATAT [XGTACX_site752],11.4 ± 0.95
9,ATGTATGAAAAAATGTGTACATAATTTTTTTTTTTT [XGTACX_site5444],11.7 ± 1
10,TTTTTTTTTTTTTTTACACACACAAAATATTATATG [CACACA_site2471],9.99 ± 0.38
11,AAAAAAAAATCATATTGTACGTAAAAAAAAAAAAAA [XGTACX_site476],11.4 ± 1
12,TTAAATACTAAAAAGTGTACACATACATAAAAAATT [XGTACX_site6261],11.7 ± 0.92
13,AACAGATAAAAGGGTACACACATATATACCTGTACA [CACACA_site4285],11.7 ± 0.99
14,ATATAAAAAAAAAAAAGTACACATAAACAAATGCAT [XGTACX_site4241],11.7 ± 1
15,TCTATTAATTAATATACACACATTAGATATAAATAT [CACACA_site7241],9.945 ± 0.092
16,GCAAATGTGAAAACGTGTACACATTTTATTTAATTT [XGTACX_site8000],11.7 ± 1
17,ATAACTTTTGCGCGTACACACATTTATCCTCTTTAT [CACACA_site209],11.7 ± 0.96
18,TAATAATAAATAAAATGTACATATGAACAAATAAGT [XGTACX_site6710],11.3 ± 0.61
19,TTTTCATTTGAAAGTCGTACAAGTTCGAAAAAAGGA [XGTACX_site6840],11.6 ± 1.2
20,TCGAACGTATCATGTGTACACACAAATTGTTTTTTT [CACACA_site8623],11.6 ± 0.86
